# Measured values: paper PMC7862700, “An all-to-all approach to the identification of sequence-specific readers for epigenetic DNA modifications on cytosine”
# What was measured:
# Test in all cases: DAPPL (digital affinity profiling via proximity ligation, sequencing); 10 mM Tris-HCl pH 7.5, 50 mM NaCl, 1 mM DTT, 4% glycerol, room temperature, 30 min; GST-TFs on glutathione beads, 16-mer random dsDNA library, 0.1% formaldehyde crosslink after washing; high values mean tight binding
# FLI1 = target: T1, FLI1 (Homo sapiens, UniProt Q01543 1-452); conditions: protein: recombinant; tags: N-terminal GST; dsDNA, one strand shown
# T1 sequence: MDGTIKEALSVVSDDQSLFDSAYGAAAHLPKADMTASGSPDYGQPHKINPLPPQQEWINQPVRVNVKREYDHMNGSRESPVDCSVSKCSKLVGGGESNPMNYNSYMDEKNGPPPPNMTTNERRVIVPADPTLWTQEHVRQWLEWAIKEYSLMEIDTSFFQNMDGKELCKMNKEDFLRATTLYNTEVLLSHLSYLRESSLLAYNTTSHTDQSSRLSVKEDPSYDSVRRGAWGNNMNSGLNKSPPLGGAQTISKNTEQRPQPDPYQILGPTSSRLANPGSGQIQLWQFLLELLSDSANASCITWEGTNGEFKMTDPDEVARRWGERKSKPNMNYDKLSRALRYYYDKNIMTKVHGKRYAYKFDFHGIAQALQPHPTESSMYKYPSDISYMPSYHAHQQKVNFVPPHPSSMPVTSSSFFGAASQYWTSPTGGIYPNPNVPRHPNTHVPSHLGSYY
# In short: (§1)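 Beads coated with glutathione captured GST-fused human transcription factors that had been expressed in yeast, and the factors were then given DNA barcodes and pooled with a tag-only sample. The pools were incubated with 200 nmole of a random double-stranded 16-mer DNA library in Tris/NaCl/DTT/glycerol buffer for 30 min at room temperature, washed, crosslinked with 0.1% formaldehyde and proximity-ligated with BsaI/T4 ligase at 37 °C for 1 h. PCR amplification and Illumina NextSeq500 sequencing came last. Binding signal is each hexamer's read frequency for a factor divided by its frequency for the tag-only sample.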
# ELK1 = target: T2, ELK1 (Homo sapiens, UniProt P19419 1-428); conditions: protein: recombinant; tags: N-terminal GST; dsDNA, one strand shown
# T2 sequence: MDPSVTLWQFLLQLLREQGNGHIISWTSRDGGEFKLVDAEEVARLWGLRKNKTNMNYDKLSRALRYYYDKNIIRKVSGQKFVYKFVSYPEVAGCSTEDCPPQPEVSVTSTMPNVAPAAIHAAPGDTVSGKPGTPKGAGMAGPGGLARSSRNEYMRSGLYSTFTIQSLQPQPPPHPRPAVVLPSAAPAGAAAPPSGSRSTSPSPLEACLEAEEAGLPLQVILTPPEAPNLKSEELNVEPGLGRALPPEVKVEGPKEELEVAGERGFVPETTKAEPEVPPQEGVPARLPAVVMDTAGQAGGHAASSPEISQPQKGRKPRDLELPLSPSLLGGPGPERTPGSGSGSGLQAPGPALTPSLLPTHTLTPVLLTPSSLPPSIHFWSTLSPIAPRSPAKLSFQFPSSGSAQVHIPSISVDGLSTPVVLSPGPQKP
# In short: as §1
# GABPA = target: T3, GABPA (Homo sapiens, UniProt Q06546 1-454); conditions: protein: recombinant; tags: N-terminal GST; dsDNA, one strand shown
# T3 sequence: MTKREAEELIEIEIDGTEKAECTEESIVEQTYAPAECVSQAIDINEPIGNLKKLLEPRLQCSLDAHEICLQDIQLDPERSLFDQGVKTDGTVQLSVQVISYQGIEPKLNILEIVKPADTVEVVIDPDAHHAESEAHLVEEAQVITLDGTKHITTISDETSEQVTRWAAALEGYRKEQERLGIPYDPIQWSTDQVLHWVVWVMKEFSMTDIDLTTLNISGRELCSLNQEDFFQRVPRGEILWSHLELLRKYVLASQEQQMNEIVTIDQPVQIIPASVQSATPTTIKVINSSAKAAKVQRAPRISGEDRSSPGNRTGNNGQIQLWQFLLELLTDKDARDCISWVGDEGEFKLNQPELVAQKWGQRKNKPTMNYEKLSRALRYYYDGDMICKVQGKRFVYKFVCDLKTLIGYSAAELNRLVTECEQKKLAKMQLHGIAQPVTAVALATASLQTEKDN
# In short: as §1
# ERG = target: T4, ERG (Homo sapiens, UniProt P11308 1-479); conditions: protein: recombinant; tags: N-terminal GST; dsDNA, one strand shown
# T4 sequence: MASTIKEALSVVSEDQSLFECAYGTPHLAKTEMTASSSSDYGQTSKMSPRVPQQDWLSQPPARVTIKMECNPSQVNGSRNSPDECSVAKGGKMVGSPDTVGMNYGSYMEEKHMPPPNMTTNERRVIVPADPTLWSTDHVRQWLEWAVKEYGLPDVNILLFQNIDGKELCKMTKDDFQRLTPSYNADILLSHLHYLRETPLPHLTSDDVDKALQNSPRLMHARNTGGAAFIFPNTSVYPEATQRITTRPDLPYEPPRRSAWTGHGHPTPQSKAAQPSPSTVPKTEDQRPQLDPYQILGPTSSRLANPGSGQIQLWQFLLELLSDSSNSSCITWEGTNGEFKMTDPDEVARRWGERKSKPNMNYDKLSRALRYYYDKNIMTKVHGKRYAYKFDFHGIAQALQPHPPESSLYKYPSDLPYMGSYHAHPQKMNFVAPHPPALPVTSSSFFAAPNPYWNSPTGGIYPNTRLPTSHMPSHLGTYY
# In short: as §1
# ELF1 = ELF1 (Homo sapiens, UniProt P32519 1-619); conditions: protein: recombinant; tags: N-terminal GST; dsDNA, one strand shown
# In short: as §1
# EHF = target: T5, EHF (Homo sapiens, UniProt Q9NZC4 1-300); conditions: protein: recombinant; tags: N-terminal GST; dsDNA, one strand shown
# T5 sequence: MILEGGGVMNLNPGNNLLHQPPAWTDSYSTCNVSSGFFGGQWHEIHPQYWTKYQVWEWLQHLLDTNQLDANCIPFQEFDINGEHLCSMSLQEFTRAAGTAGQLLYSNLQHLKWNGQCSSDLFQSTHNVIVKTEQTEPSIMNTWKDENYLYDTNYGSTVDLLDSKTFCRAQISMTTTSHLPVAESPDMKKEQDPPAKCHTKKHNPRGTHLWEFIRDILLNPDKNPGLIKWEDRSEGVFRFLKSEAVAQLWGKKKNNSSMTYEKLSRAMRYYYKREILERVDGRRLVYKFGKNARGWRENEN
# In short: as §1
# SPI1 = SPI1 (Homo sapiens, UniProt P17947 1-270); conditions: protein: recombinant; tags: N-terminal GST; dsDNA, one strand shown
# In short: as §1
# SPIB = SPIB (Homo sapiens, UniProt Q01892 1-262); conditions: protein: recombinant; tags: N-terminal GST; dsDNA, one strand shown
# In short: as §1
# ELK3 = target: T6, ELK3 (Homo sapiens, UniProt P41970 1-407); conditions: protein: recombinant; tags: N-terminal GST; dsDNA, one strand shown
# T6 sequence: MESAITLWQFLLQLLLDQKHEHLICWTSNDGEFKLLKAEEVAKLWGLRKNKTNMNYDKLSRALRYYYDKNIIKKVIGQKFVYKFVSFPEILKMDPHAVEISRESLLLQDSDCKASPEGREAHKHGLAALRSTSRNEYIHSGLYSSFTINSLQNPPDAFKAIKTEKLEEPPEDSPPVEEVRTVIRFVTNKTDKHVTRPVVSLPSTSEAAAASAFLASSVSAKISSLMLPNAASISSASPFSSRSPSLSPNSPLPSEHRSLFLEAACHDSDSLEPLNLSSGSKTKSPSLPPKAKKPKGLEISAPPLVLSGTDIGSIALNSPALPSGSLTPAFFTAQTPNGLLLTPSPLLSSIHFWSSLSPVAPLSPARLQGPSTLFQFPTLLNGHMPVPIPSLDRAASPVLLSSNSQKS
# In short: as §1
# FEV = target: T7, FEV (Homo sapiens, UniProt Q99581 1-238); conditions: protein: recombinant; tags: N-terminal GST; dsDNA, one strand shown
# T7 sequence: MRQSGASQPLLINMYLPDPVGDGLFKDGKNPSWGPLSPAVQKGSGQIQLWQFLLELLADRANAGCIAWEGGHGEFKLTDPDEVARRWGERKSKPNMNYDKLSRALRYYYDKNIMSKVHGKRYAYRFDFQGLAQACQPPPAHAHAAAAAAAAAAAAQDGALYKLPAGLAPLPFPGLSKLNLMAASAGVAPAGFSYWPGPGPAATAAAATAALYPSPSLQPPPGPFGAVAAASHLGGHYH
# In short: as §1
# ETV5 = ETV5 (Homo sapiens, UniProt P41161 1-510); conditions: protein: recombinant; tags: N-terminal GST; dsDNA, one strand shown
# In short: as §1
# HSF1 = HSF1 (Homo sapiens, UniProt Q00613 1-529); conditions: protein: recombinant; tags: N-terminal GST; chain copies: 3; dsDNA, one strand shown
# In short: as §1
# SPIC = target: T8, SPIC (Homo sapiens, UniProt Q8N5J4 1-248); conditions: protein: recombinant; tags: N-terminal GST; dsDNA, one strand shown
# T8 sequence: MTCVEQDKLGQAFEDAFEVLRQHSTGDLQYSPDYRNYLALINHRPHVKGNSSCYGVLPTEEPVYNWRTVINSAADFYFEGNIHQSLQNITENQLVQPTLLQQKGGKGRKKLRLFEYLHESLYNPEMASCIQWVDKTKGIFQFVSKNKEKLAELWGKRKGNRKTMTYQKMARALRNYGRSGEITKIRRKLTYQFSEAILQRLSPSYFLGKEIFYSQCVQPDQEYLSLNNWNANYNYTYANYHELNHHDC
# In short: as §1
# ELF4 = ELF4 (Homo sapiens, UniProt Q99607 1-663); conditions: protein: recombinant; tags: N-terminal GST; dsDNA, one strand shown
# In short: as §1
# ELK4 = target: T9, ELK4 (Homo sapiens, UniProt P28324-2 1-405); conditions: protein: recombinant; tags: N-terminal GST; dsDNA, one strand shown
# T9 sequence: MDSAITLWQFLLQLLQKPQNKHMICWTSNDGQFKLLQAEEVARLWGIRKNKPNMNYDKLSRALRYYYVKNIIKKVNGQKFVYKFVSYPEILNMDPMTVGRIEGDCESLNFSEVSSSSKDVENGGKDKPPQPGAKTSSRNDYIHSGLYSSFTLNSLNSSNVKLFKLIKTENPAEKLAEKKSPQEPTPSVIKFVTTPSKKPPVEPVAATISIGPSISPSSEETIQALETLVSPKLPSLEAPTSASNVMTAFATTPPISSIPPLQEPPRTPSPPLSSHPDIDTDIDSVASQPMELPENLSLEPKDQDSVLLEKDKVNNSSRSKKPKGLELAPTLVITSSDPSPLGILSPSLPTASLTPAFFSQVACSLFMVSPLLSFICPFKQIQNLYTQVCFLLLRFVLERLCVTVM
# In short: as §1
# ETV2 = target: T10, ETV2 (Homo sapiens, UniProt O00321 1-342); conditions: protein: recombinant; tags: N-terminal GST; dsDNA, one strand shown
# T10 sequence: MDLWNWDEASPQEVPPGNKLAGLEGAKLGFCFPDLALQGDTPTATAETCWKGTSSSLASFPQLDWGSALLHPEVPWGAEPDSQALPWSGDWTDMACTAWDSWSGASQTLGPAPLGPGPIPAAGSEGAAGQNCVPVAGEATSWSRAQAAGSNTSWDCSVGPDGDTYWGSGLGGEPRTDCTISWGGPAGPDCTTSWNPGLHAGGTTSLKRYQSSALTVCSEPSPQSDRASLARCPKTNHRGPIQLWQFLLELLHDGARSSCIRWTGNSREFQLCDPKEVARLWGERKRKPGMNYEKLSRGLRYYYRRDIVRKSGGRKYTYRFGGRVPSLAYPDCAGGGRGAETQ
# In short: as §1
# ELF3 = target: T11, ELF3 (Homo sapiens, UniProt P78545 1-371); conditions: protein: recombinant; tags: N-terminal GST; dsDNA, one strand shown
# T11 sequence: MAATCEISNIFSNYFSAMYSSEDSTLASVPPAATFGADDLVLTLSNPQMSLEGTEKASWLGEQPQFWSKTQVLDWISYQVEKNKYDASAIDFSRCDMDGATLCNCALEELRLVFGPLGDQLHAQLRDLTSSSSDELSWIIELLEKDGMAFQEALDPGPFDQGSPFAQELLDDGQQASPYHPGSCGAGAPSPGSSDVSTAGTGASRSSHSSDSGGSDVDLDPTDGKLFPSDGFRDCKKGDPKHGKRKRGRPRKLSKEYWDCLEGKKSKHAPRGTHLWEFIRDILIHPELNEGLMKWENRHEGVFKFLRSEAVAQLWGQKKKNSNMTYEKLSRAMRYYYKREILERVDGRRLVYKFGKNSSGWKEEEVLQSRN
# In short: as §1
# CRX = CRX (Homo sapiens, UniProt O43186 1-299); conditions: protein: recombinant; tags: N-terminal GST; dsDNA, one strand shown
# In short: as §1
# ETV1 = ETV1 (Homo sapiens, UniProt P50549 1-477); conditions: protein: recombinant; tags: N-terminal GST; dsDNA, one strand shown
# In short: as §1
# Sequence of ETV1 (P50549 whole entry): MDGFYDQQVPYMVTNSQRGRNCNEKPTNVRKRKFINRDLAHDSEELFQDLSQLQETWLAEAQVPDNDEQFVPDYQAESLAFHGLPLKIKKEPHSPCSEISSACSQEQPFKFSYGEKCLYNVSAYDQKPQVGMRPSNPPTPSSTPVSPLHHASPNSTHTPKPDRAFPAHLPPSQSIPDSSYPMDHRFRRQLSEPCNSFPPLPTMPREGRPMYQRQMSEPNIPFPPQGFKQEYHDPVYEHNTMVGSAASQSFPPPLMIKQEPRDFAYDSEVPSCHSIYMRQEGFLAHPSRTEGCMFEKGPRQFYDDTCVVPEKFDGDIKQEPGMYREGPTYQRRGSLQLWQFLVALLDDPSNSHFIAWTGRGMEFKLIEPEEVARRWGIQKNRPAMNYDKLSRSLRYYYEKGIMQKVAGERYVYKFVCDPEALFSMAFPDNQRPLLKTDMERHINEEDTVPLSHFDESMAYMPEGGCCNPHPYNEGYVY
# Sequence of ELF1 (P32519 whole entry): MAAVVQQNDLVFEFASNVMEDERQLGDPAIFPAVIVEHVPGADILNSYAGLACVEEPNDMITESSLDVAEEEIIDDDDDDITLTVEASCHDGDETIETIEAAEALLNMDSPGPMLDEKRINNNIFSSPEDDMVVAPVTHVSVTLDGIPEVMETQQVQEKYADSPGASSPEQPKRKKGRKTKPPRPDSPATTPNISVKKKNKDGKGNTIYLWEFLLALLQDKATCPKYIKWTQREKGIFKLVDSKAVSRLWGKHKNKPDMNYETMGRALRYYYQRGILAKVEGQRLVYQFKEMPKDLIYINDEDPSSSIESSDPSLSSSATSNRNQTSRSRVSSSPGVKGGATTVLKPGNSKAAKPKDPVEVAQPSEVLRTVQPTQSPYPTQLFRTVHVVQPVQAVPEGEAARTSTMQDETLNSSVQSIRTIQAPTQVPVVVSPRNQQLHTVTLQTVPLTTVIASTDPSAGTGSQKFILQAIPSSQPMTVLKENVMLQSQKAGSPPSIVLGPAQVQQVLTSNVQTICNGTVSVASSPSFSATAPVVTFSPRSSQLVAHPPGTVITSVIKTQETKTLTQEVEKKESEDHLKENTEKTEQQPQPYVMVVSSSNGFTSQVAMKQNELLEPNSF
# Sequence of ELF4 (Q99607 whole entry): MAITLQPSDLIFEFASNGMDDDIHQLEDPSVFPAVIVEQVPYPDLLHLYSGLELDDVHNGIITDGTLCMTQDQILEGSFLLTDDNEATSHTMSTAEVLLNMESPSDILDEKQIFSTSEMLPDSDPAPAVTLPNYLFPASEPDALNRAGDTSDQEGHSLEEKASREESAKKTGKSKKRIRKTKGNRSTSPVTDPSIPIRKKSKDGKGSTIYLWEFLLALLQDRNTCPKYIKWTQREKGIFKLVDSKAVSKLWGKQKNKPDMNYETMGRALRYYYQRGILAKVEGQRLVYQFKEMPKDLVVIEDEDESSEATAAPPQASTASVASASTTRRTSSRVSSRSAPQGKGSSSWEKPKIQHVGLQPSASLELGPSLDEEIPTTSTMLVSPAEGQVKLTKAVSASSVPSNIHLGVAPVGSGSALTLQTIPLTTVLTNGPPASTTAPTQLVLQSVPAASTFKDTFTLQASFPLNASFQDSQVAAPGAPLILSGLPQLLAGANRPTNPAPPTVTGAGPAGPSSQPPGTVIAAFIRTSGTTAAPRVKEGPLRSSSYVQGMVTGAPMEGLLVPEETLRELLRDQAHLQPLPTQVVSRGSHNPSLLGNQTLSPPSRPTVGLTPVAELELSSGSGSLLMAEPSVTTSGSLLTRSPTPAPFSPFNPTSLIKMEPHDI
# Sequence of SPIB (Q01892 whole entry): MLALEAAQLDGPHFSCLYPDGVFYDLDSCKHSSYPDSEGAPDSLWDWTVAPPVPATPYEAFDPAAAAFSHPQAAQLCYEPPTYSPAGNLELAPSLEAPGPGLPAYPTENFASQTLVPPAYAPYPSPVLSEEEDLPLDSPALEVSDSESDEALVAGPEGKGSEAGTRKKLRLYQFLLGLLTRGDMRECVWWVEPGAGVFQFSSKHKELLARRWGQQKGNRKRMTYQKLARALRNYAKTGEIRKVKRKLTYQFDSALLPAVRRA
# Sequence of HSF1 (Q00613 whole entry): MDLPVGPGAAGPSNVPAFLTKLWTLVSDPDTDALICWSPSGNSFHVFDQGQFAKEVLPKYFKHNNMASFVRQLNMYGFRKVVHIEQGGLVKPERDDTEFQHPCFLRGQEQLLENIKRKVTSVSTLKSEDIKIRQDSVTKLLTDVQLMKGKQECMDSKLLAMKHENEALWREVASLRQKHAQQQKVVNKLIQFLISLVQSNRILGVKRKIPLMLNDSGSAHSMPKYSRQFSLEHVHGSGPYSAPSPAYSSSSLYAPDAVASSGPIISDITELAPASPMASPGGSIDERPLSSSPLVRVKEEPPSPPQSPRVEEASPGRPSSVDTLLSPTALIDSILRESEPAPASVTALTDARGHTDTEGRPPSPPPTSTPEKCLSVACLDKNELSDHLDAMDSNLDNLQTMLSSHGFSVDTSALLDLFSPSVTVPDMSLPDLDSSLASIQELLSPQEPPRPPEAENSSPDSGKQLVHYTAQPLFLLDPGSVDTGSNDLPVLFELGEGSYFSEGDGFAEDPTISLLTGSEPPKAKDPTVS
# Sequence of ETV5 (P41161 whole entry): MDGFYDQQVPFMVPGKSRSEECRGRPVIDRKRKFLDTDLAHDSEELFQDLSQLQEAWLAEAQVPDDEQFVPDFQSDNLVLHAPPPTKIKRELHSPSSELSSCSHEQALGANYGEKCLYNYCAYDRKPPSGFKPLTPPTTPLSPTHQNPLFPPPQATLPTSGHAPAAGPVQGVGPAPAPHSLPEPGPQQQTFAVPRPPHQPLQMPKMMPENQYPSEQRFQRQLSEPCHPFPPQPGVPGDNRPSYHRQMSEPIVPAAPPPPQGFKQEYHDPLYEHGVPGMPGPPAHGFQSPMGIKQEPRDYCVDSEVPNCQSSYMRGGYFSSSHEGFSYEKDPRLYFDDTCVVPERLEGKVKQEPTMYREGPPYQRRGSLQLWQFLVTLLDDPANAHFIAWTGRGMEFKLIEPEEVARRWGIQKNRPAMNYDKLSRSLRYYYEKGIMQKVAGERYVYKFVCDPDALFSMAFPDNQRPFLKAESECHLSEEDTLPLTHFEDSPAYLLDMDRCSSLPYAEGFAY
# Sequence of CRX (O43186 whole entry): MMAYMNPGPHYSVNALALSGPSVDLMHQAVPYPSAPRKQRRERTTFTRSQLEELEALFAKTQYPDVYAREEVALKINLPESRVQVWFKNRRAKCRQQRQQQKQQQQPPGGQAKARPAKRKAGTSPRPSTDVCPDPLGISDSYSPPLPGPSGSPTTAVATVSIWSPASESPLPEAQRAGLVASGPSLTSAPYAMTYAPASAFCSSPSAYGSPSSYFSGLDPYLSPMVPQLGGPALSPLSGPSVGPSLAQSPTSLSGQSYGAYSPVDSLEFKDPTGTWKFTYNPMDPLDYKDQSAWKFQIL
sequence,measurement,setting,value
CTTCGA,binding signal,FLI1,"1.4 fold enrichment (6-mer frequency, TF over GST control)"
same,binding signal,ELK1,"1.33 fold enrichment (6-mer frequency, TF over GST control)"
same,binding signal,GABPA,"1.25 fold enrichment (6-mer frequency, TF over GST control)"
same,binding signal,ERG,"1.49 fold enrichment (6-mer frequency, TF over GST control)"
same,binding signal,ELF1,"1.41 fold enrichment (6-mer frequency, TF over GST control)"
same,binding signal,EHF,"1.19 fold enrichment (6-mer frequency, TF over GST control)"
same,binding signal,SPI1,"1.3 fold enrichment (6-mer frequency, TF over GST control)"
same,binding signal,SPIB,"1.31 fold enrichment (6-mer frequency, TF over GST control)"
same,binding signal,ELK3,"1.57 fold enrichment (6-mer frequency, TF over GST control)"
same,binding signal,FEV,"1.35 fold enrichment (6-mer frequency, TF over GST control)"
same,binding signal,ETV5,"1.4 fold enrichment (6-mer frequency, TF over GST control)"
same,binding signal,HSF1,"2.52 fold enrichment (6-mer frequency, TF over GST control)"
same,binding signal,SPIC,"1.42 fold enrichment (6-mer frequency, TF over GST control)"
same,binding signal,ELF4,"1.4 fold enrichment (6-mer frequency, TF over GST control)"
same,binding signal,ELK4,"1.3 fold enrichment (6-mer frequency, TF over GST control)"
same,binding signal,ETV2,"1.38 fold enrichment (6-mer frequency, TF over GST control)"
same,binding signal,ELF3,"1.42 fold enrichment (6-mer frequency, TF over GST control)"
same,binding signal,CRX,"1.49 fold enrichment (6-mer frequency, TF over GST control)"
same,binding signal,ETV1,"1.35 fold enrichment (6-mer frequency, TF over GST control)"
